Screening data: PubChem, several laboratories
Compounds with a hit are over-represented: about 1.3% of the library has one in this group of screens.
CCHFV vOTU inh = CCHFV vOTU protease inhibition; 370,000 compounds, 0.55% hits; Pep-AMC fluorescence; AID 651958; inhibition, % at 11.5 µM; in the data active means inhibition above about 30%; further: 0% = vehicle wells with enzyme and 100% = no enzyme wells
3CLpro inhibitor = SARS-CoV 3CLpro protease inhibition; P0C6X7; recombinant SARS-CoV 3CLpro, quenched FRET peptide cleavage; inhibition, % at 6 µM; 290,000 compounds, 0.14% hits; AID 1706; in the data active means inhibition above about 12%
PriA SSB inh = blocks PriA binding to SSB C-terminal tail; inhibition, % at 33 µM; AlphaScreen SSBct-PriA binding, biotinylated peptide; 430,000 compounds, 0.6% hits; in the data active means inhibition mostly above about 37%, no sharp cut-off; inactive means mostly below about 20%;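 further: plate controls were negative control peptide for no effect and reference peptide for full effect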
Mtb hypoxia rep = inhibitors of hypoxia-regulated fluorescent reporter in Mycobacterium tuberculosis. M. tuberculosis hypoxia-regulated fluorescent reporter, fluorescence. fluorescence inhibition, % (concentration not given with the values). 300,000 compounds, 0.1% hits; in the data active means fluorescence inhibition mostly above about 23%, no sharp cut-off; inactive means mostly below about 17%
VHR inh abs = DUSP3 (human) phosphatase inhibition; P51452; recombinant VHR phosphatase, pNPP absorbance; inhibition, % at 13.3 µM; 290,000 compounds, 0.52% hits; AID 1654; in the data active means inhibition above about 50%
Target sequence (P51452 whole entry, looked up): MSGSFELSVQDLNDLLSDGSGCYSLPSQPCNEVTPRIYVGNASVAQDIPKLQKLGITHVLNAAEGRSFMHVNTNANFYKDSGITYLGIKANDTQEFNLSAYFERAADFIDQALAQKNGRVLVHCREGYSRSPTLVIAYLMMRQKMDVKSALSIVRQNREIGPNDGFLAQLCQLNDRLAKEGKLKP
Starred values were filed as active, the others as inactive; i = inactive; · = no result given.

SMILES	CCHFV vOTU inh	3CLpro inhibitor	PriA SSB inh	Mtb hypoxia rep	VHR inh abs
CCCN1CCCc2cc(CCNC(=O)c3ccc(OC)cc3)ccc21	·	·	74.0*	·	·
COc1ccc(CC(N)=NOC(C)=O)cc1OC	·	·	2.5	·	·
COc1ccccc1N1CCN(C(=O)c2csc(Nc3ccccc3)n2)CC1	·	·	24.0*	·	·
O=C(c1ccccc1)N1CCN(C2CCCCC2)CC1	-7.2	-0.4	1.5	6.8	-16.0
COc1ccc(C=NN=C2C(=O)Nc3ccccc32)cc1O	·	·	-7.0	·	·
CN(C)CC1CSCCCN1C(=O)c1cc(-c2ccccc2)on1 (stereo not given)	·	·	0.0	·	·
CCc1ccccc1NC(=O)c1cc(C)no1	-5.1	-5.8	-2.5	4.2	-15.2
O=C(NCCc1cccc(Cl)c1)C1CCC(=O)N(Cc2ccc(Cl)cc2)C1 (stereo not given)	11.7	-2.5	-4.5	-8.5	59.1*
Cc1ccc(C)c(NC(=O)CN2C(=O)NC(C)(c3ccc4c(c3)OCCO4)C2=O)c1 (stereo not given)	-2.0	·	1.5	33.9*	·
CCc1ccccc1NC1=NCC(=O)N1C1CCCC1	7.8	-2.4	-4.3	-1.2	53.0*
COc1cc(/C=N\NC(=O)Cn2nnc3ccccc32)ccc1OCc1ccccc1	·	·	6.0	·	·
C#Cc1ccc(CN2CCCC(C(=O)Nc3ccccc3Oc3cccnc3)C2)cc1 (stereo not given)	7.0	2.3	10.1	·	55.6*
Cc1ccc2[nH]c3nc(SCCN4CCOCC4)nnc3c2c1	-12.4	-2.0	-21.6	0.8	10.5
CC/C(=C\c1ccc(N(C)C)cc1)c1ccncc1	-3.4	·	49.0*	22.5	·
CC1CCN(S(=O)(=O)c2ccc3c(c2)oc(=O)n3CC(=O)N2c3ccccc3CC2C)CC1 (stereo not given)	-4.1	5.3	98.1*	0.9	21.1
CCCN1CCCc2cc(CCNC(=O)c3ccc(F)c(F)c3)ccc21	·	·	45.0	·	·
Cc1ccccc1C(=O)N[C@H](C(=O)N1CCC[C@H]1C(=O)NCCc1ccccc1Cl)C1CCCCC1	2.2	·	·	·	·
Oc1c(Cl)c(Cl)c2ncccc2c1Cl	11.2	·	-1.4	3.8	·
CN(CC#CCNS(=O)(=O)c1cccnc1)Cc1ccccc1	·	·	-14.0	·	·
COc1ccc(S(=O)(=O)N2CCCC2C(=O)Nc2ccccc2-c2nc3ccccc3[nH]2)cc1 (stereo not given)	·	·	-11.0	·	·
COC(=O)c1ccc(CNC(=O)c2ccc(OCC(=O)N3CCOCC3)c(OC)c2)cc1	1.3	·	-2.1	0.4	·
CC(=O)c1ccc2c(c1)c(C#N)c1ccccc1[n+]2[O-]	6.2	-2.3	-11.7	41.8*	-28.6
Cc1oncc1C(=O)NCC1CCN(Cc2ccsc2)CC1	·	·	-13.0	·	·
O=[N+]([O-])c1ccc(C=Nc2cccc3ccccc23)s1	·	1.7	52.6*	11.0	11.8
CCN1CCN(c2oc(COc3ccc(-c4ccccc4)cc3)nc2C#N)CC1	-10.2	0.1	40.7*	-6.5	-11.6
SMILES	CCHFV vOTU inh	3CLpro inhibitor	PriA SSB inh	Mtb hypoxia rep	VHR inh abs
COc1cccc(S(=O)(=O)Nc2ccc3c(c2)OCCO3)c1	13.7	-3.2	1.0	7.9	12.7
Cc1cc(=O)n2c(-c3cccc(NC(=O)c4cccc5ccccc45)c3)csc2n1	·	·	1.0	·	·
C=C(C)C(=O)Nc1cccc(C2=NOC3(C2)C[C@@H](C(N)=O)N(C(=O)CCCCC)C3)c1 (stereo not given in full)	13.6	·	61.4*	·	33.9
COC1OC2O[C@@]3(C)CCC4C(C)CCC(C1C)[C@@]24OO3 (stereo not given in full)	·	·	·	89.6*	·
CCCN1CCCc2cc(CCNS(=O)(=O)Cc3ccccc3Cl)ccc21	·	·	72.0*	·	·
CC1Cc2ccccc2N1C(=O)c1ccc(N2CCCC2)c([N+](=O)[O-])c1 (stereo not given)	6.8	6.5	45.5*	12.8	4.0
Cc1ccccc1C(=O)N1CCN(CCNC(=O)C(=O)Nc2ccc(Br)cc2)CC1	-10.5	1.9	39.0*	-1.9	22.9
CCOC(=O)c1c(C)[nH]c(C)c1C(=O)CSc1nc2ccccc2n1CC	3.7	2.8	11.9	12.2	55.4*
CC(=O)Nc1ccc(NS(=O)(=O)c2cc(Cl)ccc2Cl)cc1	25.3	-2.1	-6.9	10.7	13.8
COc1cccc(CNCCO)c1OCc1ccc(Cl)cc1	-0.1	0.9	7.9	19.5	16.3
COC(=O)c1nnn(CC(=O)NC(=O)Nc2cccc(Cl)c2C)c1C(=O)OC	12.3	1.3	1.1	·	50.6*
O=C(C1CCC(=O)N(C2CCCC2)C1)N1CCN(Cc2cccc(F)c2)CC1 (stereo not given)	24.6	-1.9	-7.5	0.3	-14.6
CC(C)(C)c1ccc(C=NOCC(=O)NCc2ccc(F)cc2)cc1	·	·	-7.3	4.0	·
O=[N+]([O-])c1ccc2c(c1N1CCCCC1)=NC1(CCCCC1)[N+]=2[O-]	4.6	3.4	4.8	15.0	-6.4
COc1ccccc1N1CCN(C(=O)Cc2csc(Nc3ccccc3)n2)CC1	·	·	6.0	·	·
O=C(O)c1cc(-n2ccnc2)ccn1	·	·	72.2*	·	·
Cc1ccc(C(=O)NC2CCSC2=O)cc1 (stereo not given)	-4.9	4.2	-6.2	-5.0	27.1
N#Cc1c(N)sc(=S)c2c1CCCC2	-7.5	-3.6	64.9*	4.8	-11.3
Cc1cc(C)cc(NC(=S)C(=C([O-])c2ccc(Cl)s2)[n+]2cccc(C)c2)c1	·	·	-0.9	·	·
O=C(CCS(=O)(=O)c1ccc(Br)cc1)N1CCN(c2ccc(Cl)cc2)CC1	-8.3	-2.3	-22.9	4.7	6.2
COCCn1c(SCC(=O)Nc2ccc(OC)cc2OC)nc2ccccc2c1=O	0.4	-1.6	7.8	1.7	51.3*
O=C(N/N=C/c1cccc([N+](=O)[O-])c1)c1ccc(Br)cc1	-0.5	-1.3	i	·	56.9*
O=C(NCc1ccc(F)cc1)C(=O)NCC1CCN(Cc2ccco2)CC1	·	·	-27.0	·	·
O=C(O)C1Nc2ccc(Br)cc2C2C=CCC12 (stereo not given)	·	1.1	3.5	13.0	37.2
Cc1cc(C)c(NC(=O)Cn2ncc3ccccc32)c(C)c1	9.0	1.2	-6.5	13.6	57.3*
SMILES	CCHFV vOTU inh	3CLpro inhibitor	PriA SSB inh	Mtb hypoxia rep	VHR inh abs
Cn1c(-c2ccc(Br)cc2)cnc1SCc1ccccc1	·	·	67.0*	·	·
COc1ccc(C)cc1NC(=O)c1cc(-c2cccs2)nc2c1c(C)nn2C1CCS(=O)(=O)C1 (stereo not given)	·	·	5.0	·	·
Cc1ccc(S(=O)(=O)n2ccc3c(OCCOCCSCC(NC(=O)OC(C)(C)C)C(=O)O)cccc32)cc1 (stereo not given)	38.4*	8.8	12.0	12.8	11.3
COc1ccc(C(=O)NNS(=O)(=O)c2ccccc2)cc1	1.7	-1.2	-8.1	6.8	1.9
CCc1ccc(S(=O)(=O)N=C2C=C(Nc3ccc(O)cc3)C(=O)c3ccccc32)cc1	·	·	95.0*	·	·
CSC1CC2CCC(C1)N2C(=O)COc1ccc(C(C)C)cc1 (stereo not given)	·	·	-3.0	·	·
Cc1c(C)c2c(C)nn(-c3ccccc3)c2[nH]c1=O	-2.7	0.7	-6.3	8.5	37.5
Cc1ccc2sc(NC(=O)CN3C(=O)CCC3=O)nc2c1C	1.7	5.0	104.2*	0.8	2.0
O=c1oc2c3c4c(cc2s1)CCCN4CCC3	4.7	-4.0	51.7*	3.2	39.7
CCCCNS(=O)(=O)c1ccc2nc(SCC(N)=O)[nH]c2c1	13.0	-0.8	-16.9	7.3	21.1
COc1cc(Nc2ncnc3c2c(-c2ccccc2)cn3-c2cccc(C(F)(F)F)c2)cc(OC)c1OC	·	·	1.0	·	·
Cn1c(=O)oc2cc(S(=O)(=O)NCc3ccccc3)ccc21	-3.1	5.1	-18.1	9.6	50.9*
